# Measured values as given in PubChem BioAssay (NCI).
# About 83,000 compounds went through this panel and 20% of them were active in at least one assay; those are over-represented in the sample as a whole.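 Results are percent growth after 48 hours of single-concentration exposure. 100 means growth as in untreated cells, lower positive values show inhibition; negative values down to -100 show cell death.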 Unmarked numbers belong to inactive results. Active and inactive are the calls of the source. The calls were made as follows: active = growth percent below 10; inactive = the rest.
# How the values were obtained:
# Assay in all cases: NCI-60 one-dose screen, 48 h (100 = growth as untreated, 0 = no growth, -100 = all killed)
# [1] = system: BT-549 breast; details: 10 µM unless noted
# [2] = system: MDA-MB-435 melanoma; details: 10 µM unless noted
# [3] = system: SW-620 colon; details: 10 µM unless noted
# [4] = system: MCF7 breast; details: 10 µM
# [5] = system: HCT-116 colon; details: 10 µM unless noted
# [6] = system: HCC-2998 colon; details: 10 µM unless noted
# [7] = system: KM12 colon; details: 10 µM unless noted
Structure (SMILES),growth [1],growth [2],growth [3],growth [4],growth [5],growth [6],growth [7]
CCCCC1CCc2cccc3c(SCC(=O)N(C)c4ccc(Cl)cc4)cc[n+]1c23 (centres undefined),115%,103%,106%,99.1%,102%,114%,108%
O=C(O)CCC(=O)c1ccc(C2CCCCCC2)cc1,94.9%,105%,107%,96.6%,98.5%,108%,105%
CCN1C(=O)N(c2ccccc2)C2NN=c3s/c(=C4\C(=O)N(C(C)C)c5ccccc54)c(=O)n3C21 (centres undefined),12.7%,-21.2% (active),35.2%,20.6%,4.19% (active),33.4%,14.5%
CN1CCN(Cc2ccc(NC(=O)c3[nH]ncc3Nc3cc(OC4CCCC4)ncn3)cc2)CC1,12.5%,41.5%,15.8%,10.7%,4.66% (active),28.7%,21.9%
c1ccc2cc3c(Nc4ccc(N5CCOCC5)cc4)ccnc3cc2c1,99.3%,95.6%,101%,84%,90.2%,109%,102%
COc1cc(/C=C/C(=O)c2ccc(Cl)cc2)cc(CN2CCCCC2)c1O,91.2%,74%,88.6%,48.1%,82.1%,95.5%,72.6%
O=NN(C(=O)NC1CCC(C(=O)O)CC1)C1CCC(C(=O)O)CC1 (centres undefined),125%,106%,105%,93%,104%,104%,108%
O=c1oc2ccc(Br)cc2c(=O)n1-c1ccc(Br)cc1F,-19.4% (active),-8.23% (active),5.96% (active),0.224% (active),-40.2% (active),1.75% (active),-20% (active)
CN1C(=O)N(C)C2Nn3c(s/c(=C\c4ccc(Cl)cc4Cl)c3=O)=NC21 (centres undefined),93.9%,8.74% (active),63.1%,45.4%,43.9%,86.5%,28.7%
CN1C(=O)N(C)C2Nn3c(s/c(=C4\C(=O)N(CCc5ccccc5)c5ccccc54)c3=O)=NC21 (centres undefined),72.5%,5.64% (active),51.9%,43.2%,37.2%,85.9%,66.1%
CN1C(=O)N(C)C2C1NN=c1s/c(=C\c3ccc([N+](=O)[O-])cc3)c(=O)n12 (centres undefined),60.5%,6.25% (active),37.8%,26%,37.6%,84.9%,35.5%
O=S(=O)(c1ccccc1)n1cc2c(c1-c1ccccc1)CCc1sc(Nc3ccccc3)nc1-2,103%,88%,94.4%,72.9%,83.3%,110%,82.7%
N#Cc1c(N)nc2c(c1N)C(c1ccc(F)cc1)c1ccc(N)cc1O2 (centres undefined),93.8%,107%,108%,98.9%,101%,112%,91.2%
CCCN1CCN(c2ccc3nc(-c4ccc5nc(-c6cc(OC)ccc6OC)[nH]c5c4)[nH]c3c2)CC1,96.3%,106%,-70.2% (active),-63.3% (active),-57.3% (active),113%,32.3%
COc1cc(C2C(C#N)=C(N)OC3=C2C(=O)c2ccccc2C3=O)cc(OC)c1O (centres undefined),57.7%,-31% (active),13.4%,20%,22.5%,45%,14%
NCCCNc1nc2ccccc2c2c(=O)c3cc(F)ccc3sc12,81.1%,-91% (active),-83.5% (active),-69.8% (active),-78.2% (active),-68.8% (active),-73.7% (active)
COc1ccccc1N1C(=N)S/C(=C\c2ccc(OCc3ccccc3F)cc2)C1=O,97.4%,90.4%,88.1%,33%,67.8%,109%,71.2%
